Results as given in PubChem BioAssay AID1076 (NMMLSC, 2008).
Active and inactive are the calls of the source.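 How the source made its calls: active means cell event count below 40, meaning activity score above 60 where score is 100 minus count; inactive means the rest.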

Experiment: cytotoxicity in LNCaP prostate cells – cell-based, cell event count, single point, cytotoxicity control for prostate differentiation activator project, confirmation (AID 1076);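 further: counts scatter-gated live cells after medium removal discards detached dead cells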
Details: LNCaP cell loss, flow cytometry event count, 4 d, stronger effect = lower value

| SMILES | cell event count (at 100 µM) | cell event count (event count, at 10 µM) |
| --- | --- | --- |
| O=c1cc(N2CCN(c3ccc(F)cc3)CC2)[nH]c(=O)n1C1CCCCC1 | 173 (inactive) | 318 |
| Cc1ccc(-n2c(SCC(=O)Nc3nccs3)nc3c(c2=O)SCC3)cc1 | 83 (inactive) | 282 |
| O=S1(=O)C=C(Sc2nc3ccccc3s2)c2ccccc21 | 39 (active) | 44 |
| COc1ccc(CCNC(=O)C2CCN(Cc3nc(-c4ccccc4F)oc3C)CC2)cc1OC | 524 (inactive) | 478 |
| Cc1oc(-c2ccccc2F)nc1CN1CCC(C(=O)NCc2cccs2)CC1 | 107 (inactive) | 214 |
| COc1cc(C2C3=C(Nc4ncnn42)c2ccccc2CC3)cc(OC)c1OC (stereo unspecified) | 295 (inactive) | 428 |
| COc1cccc(-c2cc(C(=O)N3CCCc4ccccc43)no2)c1 | 9 (inactive) | 336 |
| Cc1oc(-c2ccccc2F)nc1CN1CCC(C(=O)NC2CCCCCCC2)CC1 | 6 (inactive) | 90 |
| CCc1ccc(-c2nc(CN3CCC(C(=O)N4CCN(c5ccccc5)CC4)CC3)c(C)o2)cc1 | 9 (inactive) | 254 |
| Cc1ccccc1CN1CCN(CC(=O)NCCCN2CCN(c3ccc(F)cc3)CC2)C1=O | 241 (inactive) | 195 |
| CCN(CCNC(=O)C1CCN(Cc2nc(-c3cccc(Cl)c3)oc2C)CC1)c1ccccc1 | 3 (active) | 83 |
| CCN(CC)CC(=O)Nc1ccc(-c2nc3cc(NC(=O)CN(CC)CC)ccc3o2)cc1 | 1 (inactive) | 140 |
| C=C(C)Cn1c(-c2ccccc2)nc2ccccc21 | 16 (inactive) | 106 |
| CCOC(=O)N1CCN(C(=O)C2CCN(Cc3nc(-c4ccccc4C)oc3C)CC2)CC1 | 111 (inactive) | 244 |
| Cn1c(C(=O)NCCCN2CCN(c3ccccc3F)CC2)cc2c(=O)n(C)c3ccccc3c21 | 5 (inactive) | 170 |
| CC(C)CCNC(=O)C1CCN(c2nc3ccccc3o2)CC1 | 73 (inactive) | 110 |
| Cc1cc(O)c(-c2cc(C(=O)Nc3ccc(S(=O)(=O)N4CCOCC4)cc3)[nH]n2)cc1C | 36 (inactive) | 86 |
| CCC(CC)C(=O)Nc1cccc(C(=O)NCc2ccco2)c1 | 220 (inactive) | 155 |
| CCN1C=C(Cc2cccs2)C2=C(C1)C(c1cccs1)C(C#N)=C(N)O2 (stereo unspecified) | 40 (inactive) | 200 |

| SMILES | cell event count (at 100 µM) | cell event count (event count, at 10 µM) |
| --- | --- | --- |
| CCOC(=O)c1c(C)[nH]c(C(=O)COC(=O)C2CC2C)c1C (stereo unspecified) | 37 (inactive) | 976 |
| COC(=O)Nc1sccc1C(=O)Nc1sccc1C(=O)OC | 144 (inactive) | 182 |
| Cc1oc(-c2cccc(Cl)c2)nc1CN1CCC(C(=O)NCc2cccnc2)CC1 | 38 (inactive) | 150 |
| O=C(NCCCN1CCN(c2ccccc2F)CC1)C1CCN(S(=O)(=O)N2CCOCC2)CC1 | 156 (inactive) | 108 |
| COc1ccc(OC)c(N=Cc2c(O)[nH]c3ccccc23)c1 | 207 (inactive) | 112 |
| CS(=O)(=O)c1nc(-c2cccs2)cc(C(F)(F)F)n1 | 53 (inactive) | 61 |
| Cc1oc(-c2cccc(Cl)c2)nc1CN1CCCC(C(=O)NC(C)c2ccc3c(c2)OCCO3)C1 (stereo unspecified) | 9 (inactive) | 136 |
| Cc1ccccc1-c1nc(CN2CCCC(C(=O)NCCCN3CCOCC3)C2)c(C)o1 (stereo unspecified) | 145 (inactive) | 175 |
| COc1ccc(Cc2noc(-c3ccc(C)cc3)n2)cc1 | 70 (inactive) | 152 |
| Cc1ccc(CNc2nc3ccccc3n3nnnc23)cc1 | 245 (inactive) | 196 |
| CCOc1ccc(C(=O)Nc2ccc(Cl)cn2)cc1Cl | 41 (inactive) | 86 |
| CCOC(=O)N1CCN(C(=O)CN(c2cccc(C(F)(F)F)c2)S(=O)(=O)c2ccccc2)CC1 | 137 (inactive) | 395 |
| COC(=O)c1cc(-c2ccccc2)sc1NC(=O)c1cc(C)on1 | 10 (active) | 42.5 |
| Cc1ccc(C)c2[nH]c(=O)c(CN(CCN3CCCC3)C(=O)Nc3cccc(Cl)c3)cc12 | 5 (inactive) | 97 |
| O=c1cc(-c2ccccc2)[nH]c2ccccc12 | 9 (active) | 76 |
| CCC(C(=O)Nc1ccccc1OC)n1c(C(=O)OC)cc2ccsc21 (stereo unspecified) | 41 (inactive) | 270 |
| CCN1CCN(C(c2cccs2)C(C)NS(=O)(=O)c2ccc(Br)cc2)CC1 (stereo unspecified) | 17 (active) | 62 |
| Cc1cc(=O)n2nc(N3CCCC(C(=O)NCCCN4CCc5ccccc5C4)C3)sc2n1 (stereo unspecified) | 259 (inactive) | 146 |
| CCc1ccc(-c2nc(CN3CCCC(C(=O)O)C3)c(C)o2)cc1 (stereo unspecified) | 153 (inactive) | 123 |
